The values below come from PubChem BioAssay (Tox21).

Values without a mark were called inactive. Inconclusive results are not listed. The source made the active and inactive calls. Unless noted, calls come from the whole dose curve; as a rule, active = well fitted curve in the direction sought with a large enough effect in the repeat runs; inconclusive = weak or mixed curves; inactive = no such curve, though single readings can be large; an effect the other way counts as inactive or inconclusive.

Experiment [1] in a line: A CellTox Green Cytotoxicity Assay to monitor cytotoxicity in HEK293 cells - 32 hour (AID 1224881). Note: nearly all actives have a fitted effect of over 40% in size. Note: potency is the fitted concentration of half-maximal effect. The method in brief: (§1)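 HEK293 cells, 600/well, were preincubated 5 hours and then exposed to compounds at 37 C for up to 40 hours. A cell-impermeant cyanine dye staining dead-cell DNA was read by fluorescence at 0, 8, 16, 24, 32 and 40 h time points.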
Experiment [2] is described as follows: A CellTox Green Cytotoxicity Assay to monitor cytotoxicity in HepG2 cells - 32 hour (AID 1224883). Note: nearly all actives have a fitted effect of over 50% in size. Note: potency is the fitted concentration of half-maximal effect. The method in brief:
(§2)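 HepG2 cells, 600/well, preincubated 5 h with CellTox Green dye, then exposed to Tox21 compounds in DMSO at 37 C for up to 40 h. Dead-cell DNA fluorescence read at the indicated time point.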

Experiment [3] can be described thus: A CellTox Green Cytotoxicity Assay to monitor cytotoxicity in HEK293 cells - 8 hour (AID 1224884). Note: nearly all actives have a fitted effect of over 35% in size. Note: potency is the fitted concentration of half-maximal effect. In a few lines:
as §1

Experiment [4] can be described thus: qHTS RealTime-Glo MT Cell Viability Assay in HepG2 cells - 16 hour (AID 1224885). Note: nearly all actives have a fitted effect of over 50% in size. Note: potency is the fitted concentration of half-maximal effect. The method in brief:
(§3)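 qHTS, HepG2, 600 cells/well, RealTime-Glo (NanoLuc + prosubstrate) added with cells; 5 h preincubation; DMSO compound addition; 37 C; luminescence at 0/8/16/24/32/40 h.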

Experiment [5] can be described thus: qHTS RealTime-Glo MT Cell Viability Assay in HepG2 cells - 0 hour (AID 1224889). Note: nearly all actives have a fitted effect of over 50% in size. In a few lines:
as §3
On the technique in general: qHTS replaces the single test concentration by a dilution series.

The nature of experiment [6]: A CellTox Green Cytotoxicity Assay to monitor cytotoxicity in HepG2 cells - 8 hour (AID 1224890). Note: nearly all actives have a fitted effect of over 45% in size. The method in brief:
as §2

Experiment [7] can be described thus: qHTS assay to identify small molecule antagonists of the estrogen receptor alpha (ER-alpha) signaling pathway using the BG1 cell line in the presence of 0.1 nM 17-beta-estradiol - cell viability counter screen (AID 1259241). Note: nearly all actives have a fitted effect of over 40% in size. Note: potency is the fitted concentration of half-maximal effect. The method in brief: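 Cells were plated and left 24 hr, compounds in DMSO were pinned in, 17beta-estradiol was added to 0.1 nM final, and after 22 hr CellTiter-Fluor reagent was added for 30 min before fluorescence was read.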

In experiment [8] the target is Estrogen receptor (Homo sapiens) (UniProt P03372). Put plainly: qHTS assay to identify small molecule antagonists of the estrogen receptor alpha (ER-alpha) signaling pathway using the BG1 cell line in the presence of 0.1 nM 17-beta-estradiol (AID 1259244). Note: nearly all actives have a fitted effect of over 50% in size. In a few lines:
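VM7Luc4E2 cells (endogenous full-length ER-alpha, 4×ERE-luciferase), kept 5 days in phenol red-free, charcoal-stripped FBS medium; 4,000 cells/well. Compounds added with 0.1 nM (final) 17beta-estradiol, 22 hr at 37C; luminescence read with ONE-Glo after 30 min.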

The nature of experiment [9]: qHTS assay to identify small molecule phospholipidosis (PLD) inducers (AID 1259344; active = well fitted curve in the direction sought with a large enough effect; an effect the other way counts as inactive or inconclusive). The method in brief:
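Phospholipidosis is scored by imaging LipidTOX-stained pits in HepG2 cells exposed to compound for 24 h at 37 C; pit counts and integrated intensities per well and per cell serve as outputs.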

Experiment [10] is described as follows: qHTS assay to identify small molecule HDAC inhibitors (AID 1259364). Note: top concentration of the series differs between compounds; nearly all actives have a fitted effect of over 45% in size. In a few lines:
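Wild-type HCT-116 cells, plated overnight at 37 C, exposed to compounds 2 hr at 37 C; luminogenic HDAC-Glo substrate then added 30 min at room temperature. Luminescence reports relative endogenous class I/II HDAC activity.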

The nature of experiment [11]: qHTS assay to identify small molecule HDAC inhibitors - cell viability counter screen (AID 1259365). In a few lines: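 Counter screen in wild-type HCT-116 cells: compounds dissolved in DMSO are pin-transferred onto overnight-plated cells and left 2hr at 37C. ATP-based CellTiter-Glo luminescence then measures viable cells.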
Experiment [12] can be described thus: qHTS assay to identify small molecule agonists of the sonic hedgehog signaling (Shh) pathway - cell viability counter screen (AID 1259366). Note: nearly all actives have a fitted effect of over 50% in size. Note: potency is the fitted concentration of half-maximal effect. The method in brief:
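Cells are plated at 2,000 per well and left 4hr at 37C, 5% CO2 before compound addition. After 23hr of treatment, CellTiter-Fluor reagent is added for 1hr at 37C and fluorescence is measured.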

Experiment [13] is described as follows: qHTS assay to identify small molecule agonists of the sonic hedgehog signaling (Shh) pathway (AID 1259368; calls by dose curve;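 note: NIH/3T3-derived 3T3Gli1-Luc cells carrying a stable Gli1-driven firefly luciferase reporter; series mostly up to about 92 µM; nearly all actives have a fitted effect of over 15% in size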). In a few lines:
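NIH/3T3-derived 3T3Gli1-Luc cells with stably integrated Gli1-driven firefly luciferase, 2,000 cells/well, compounds added after 4 hr. Incubated 24 hr at 37C, 5% CO2; luminescence read after 30 min with luciferase reagent at room temperature.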

Experiment [14] is described as follows: qHTS RealTime-Glo MT Cell Viability Assay in HEK293 cells - 24 hour (AID 1224886). Note: nearly all actives have a fitted effect of over 50% in size. Note: potency is the fitted concentration of half-maximal effect. The method in brief: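 Assay medium contained NanoLuc luciferase plus cell-permeant prosubstrate, added with HEK293 cells at 600 cells/well. After 5 h at 37 C/5% CO2 compounds were added; plates stayed at 37 C for 40 h with serial luminescence reads.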
A short description of experiment [15]: qHTS RealTime-Glo MT Cell Viability Assay in HEK293 cells - 8 hour (AID 1224887). Note: nearly all actives have a fitted effect of over 50% in size. Note: potency is the fitted concentration of half-maximal effect. The method in brief: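 600 cells/well were plated with the nonlytic NanoLuc/prosubstrate reagent, pre-incubated 5 h, then given 23 nL of compound in DMSO. Incubation at 37 C for 40 h, with luminescence from viable-cell-reduced substrate read repeatedly from 0 h.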
Experiment [16] can be described thus: A CellTox Green Cytotoxicity Assay to monitor cytotoxicity in HEK293 cells - 16 hour (AID 1224888). Note: nearly all actives have a fitted effect of over 35% in size. Note: potency is the fitted concentration of half-maximal effect. The method in brief: as §1
A short description of experiment [17]: qHTS assay to identify small molecule antagonists of the androgen receptor (AR) signaling pathway using the MDA cell line in the presence of 0.5 nM R1881 - cell viability counter screen (AID 1259242). Note: nearly all actives have a fitted effect of over 45% in size. The method in brief:
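MDA-kb2 cells (MMTV-luciferase, AR/GR responsive) were treated with compounds plus 0.5 nM R1881 (final) for 16 hr at 37C, 0% CO2. Viability was then read in the same wells as live-cell protease fluorescence (CellTiter-Fluor, 30 min).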

Experiment [18] in a line: qHTS assay to identify small molecule antagonists of the sonic hedgehog signaling (Shh) pathway - cell viability counter screen (AID 1259367). Note: nearly all actives have a fitted effect of over 55% in size. The method in brief: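 Cells: 3T3 Gli1-Luc, 2,000/well, 4 hr pre-incubation. Compounds in DMSO, then conditioned medium. Incubation 24 hr, 37C, 5% CO2. CellTiter-Fluor at 23 hr, 1 hr, fluorescence.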
Experiment [19] can be described thus: A CellTox Green Cytotoxicity Assay to monitor cytotoxicity in HepG2 cells - 0 hour (AID 1224882). Note: nearly all actives have a fitted effect of over 35% in size. The method in brief:
as §2

Experiment [20] addresses Androgen receptor (Homo sapiens) (UniProt P10275). Put plainly: qHTS assay to identify small molecule antagonists of the androgen receptor (AR) signaling pathway using the MDA cell line in the presence of 0.5 nM R1881 (AID 1259243). Note: nearly all actives have a fitted effect of over 50% in size. The method in brief: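 MDA-kb2 cells (MMTV-luciferase, responsive to AR and GR) at 3,000/well, rested 5 h at 37C, 0% CO2, then given compounds plus 0.5 nM R1881 (final) for 16 hr. Luciferase read with ONE-Glo after 30 min at room temperature.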
% is set by controls: 0 for no effect and ±100 for the full control effect.

Sequence of Estrogen receptor (Homo sapiens) (P03372 whole entry, looked up): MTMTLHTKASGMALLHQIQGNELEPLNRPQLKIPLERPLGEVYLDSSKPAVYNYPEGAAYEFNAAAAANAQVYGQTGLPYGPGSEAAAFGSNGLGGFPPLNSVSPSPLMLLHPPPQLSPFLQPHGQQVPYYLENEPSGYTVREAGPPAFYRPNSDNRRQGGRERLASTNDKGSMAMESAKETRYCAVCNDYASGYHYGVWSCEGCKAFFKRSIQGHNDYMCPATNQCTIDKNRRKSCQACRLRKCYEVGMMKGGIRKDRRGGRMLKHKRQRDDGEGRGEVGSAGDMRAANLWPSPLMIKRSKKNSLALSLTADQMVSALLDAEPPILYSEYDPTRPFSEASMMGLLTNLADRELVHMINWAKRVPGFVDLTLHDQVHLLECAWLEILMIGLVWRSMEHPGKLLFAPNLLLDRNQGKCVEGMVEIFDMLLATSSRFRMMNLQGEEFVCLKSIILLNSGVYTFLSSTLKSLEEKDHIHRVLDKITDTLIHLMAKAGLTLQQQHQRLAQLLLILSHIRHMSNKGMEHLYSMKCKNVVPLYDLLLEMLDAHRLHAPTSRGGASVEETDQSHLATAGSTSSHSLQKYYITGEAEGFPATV
Sequence of Androgen receptor (Homo sapiens) (P10275 whole entry, looked up): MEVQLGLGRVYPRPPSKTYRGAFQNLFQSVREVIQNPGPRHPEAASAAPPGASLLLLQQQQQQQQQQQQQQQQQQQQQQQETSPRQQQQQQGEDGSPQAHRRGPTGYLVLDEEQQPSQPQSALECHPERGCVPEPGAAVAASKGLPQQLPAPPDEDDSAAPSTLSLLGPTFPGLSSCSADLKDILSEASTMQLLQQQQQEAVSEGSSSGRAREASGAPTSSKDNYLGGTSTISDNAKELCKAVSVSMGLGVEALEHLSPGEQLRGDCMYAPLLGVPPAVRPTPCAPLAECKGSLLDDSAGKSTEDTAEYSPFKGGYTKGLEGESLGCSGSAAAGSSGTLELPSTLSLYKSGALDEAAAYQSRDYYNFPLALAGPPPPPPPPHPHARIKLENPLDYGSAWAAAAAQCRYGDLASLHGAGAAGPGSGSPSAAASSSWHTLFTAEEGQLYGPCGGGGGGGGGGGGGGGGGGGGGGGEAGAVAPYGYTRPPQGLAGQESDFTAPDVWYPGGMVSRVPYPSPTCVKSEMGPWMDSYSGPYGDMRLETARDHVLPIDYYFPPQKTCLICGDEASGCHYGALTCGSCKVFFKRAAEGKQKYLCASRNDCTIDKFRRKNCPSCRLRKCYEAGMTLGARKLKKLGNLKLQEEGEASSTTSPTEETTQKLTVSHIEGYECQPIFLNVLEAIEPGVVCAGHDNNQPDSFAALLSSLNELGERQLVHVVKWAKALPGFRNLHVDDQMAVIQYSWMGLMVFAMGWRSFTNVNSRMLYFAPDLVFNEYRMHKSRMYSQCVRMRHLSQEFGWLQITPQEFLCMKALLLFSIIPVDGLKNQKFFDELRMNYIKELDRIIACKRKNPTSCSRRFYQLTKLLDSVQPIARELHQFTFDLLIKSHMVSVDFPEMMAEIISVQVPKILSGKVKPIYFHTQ

`CC(=O)c1ccc2c(c1)N(CCCN1CCC(CCO)CC1)c1ccccc1S2`: the Potency in experiment [1] was 23.9 µM (active); in experiment [2], 23.9 µM (active); in experiment [12] it was 11.9 µM (active). Further, the Potency result in experiment [3], in experiment [4], in experiment [5], in [6], in experiment [7] and in experiment [8] was “inactive” in each case. The Potency entry in experiment [9], in experiment [10] and in experiment [11] was “inactive” in each case. The outcome in experiment [13] was inactive.

Turning to `CN1CCC(N(Cc2cccs2)c2ccccc2)CC1`, the Potency in experiment [1] was 21.3 µM (active); in experiment [2], 21.3 µM (active); in [3], 19 µM (active); in experiment [16], 19 µM (active). In addition, the Potency entry in [4], in experiment [14], in [15], in [5], in experiment [7] and in [17] was “inactive” throughout. For the same molecule, the Potency entry in [8], in [10] and in experiment [12] was “inactive” throughout. The PLD induction in [9] was -4.03% [at 7.66 µM]. The molecule was called inactive in experiment [13].

As for `CCN(CC)CCNc1ccc(CNC=O)c2sc3ccc(OC)cc3c(=O)c12`, the Potency result in experiment [1], in [3], in experiment [16], in [6], in [8] and in experiment [10] was “inactive” throughout. Besides, the Potency result in [11], in [12] and in [18] was “inactive” throughout. The Potency in experiment [4] is 21.9 µM (active); in experiment [14], 19.5 µM (active); in experiment [7], 4.33 µM (active). Besides, the molecule was called inactive in [13].

For the molecule `c1ccc(C(O[C@H]2CCCN(CCc3ccc4c(c3)OCO4)C2)c2ccccc2)cc1`, the Potency entry in experiment [1], in experiment [3], in [4], in experiment [16], in experiment [5] and in [7] was “inactive” in each case. Moreover, the Potency entry in experiment [17], in experiment [8], in experiment [10], in [11], in [12] and in experiment [18] was “inactive” each time. Moreover, in experiment [13], the call was inactive.

Turning to `O=C(Cl)c1cc(C(=O)Cl)cc(C(=O)Cl)c1`, the Potency result in [19], in experiment [3], in experiment [5], in experiment [7], in experiment [17] and in experiment [8] was “inactive” in each case. The Potency entry in experiment [10], in experiment [11] and in experiment [18] was “inactive” throughout. Also, the Potency in experiment [15] is 49 µM (active). In experiment [13], the outcome was inactive.

Regarding `CCOC(=O)COC(=O)c1cc(Oc2ccc(C(F)(F)F)cc2Cl)ccc1[N+](=O)[O-]`, the Potency result in experiment [19], in experiment [3], in [4], in experiment [16], in experiment [5] and in experiment [6] was “inactive” throughout. In addition, the Potency result in experiment [7], in [17], in [10], in [11], in experiment [12] and in experiment [18] was “inactive” throughout. Besides, the Potency in experiment [15] was 49 µM (active). In addition, the molecule was classed as inactive in experiment [13].

On to `CN(C)c1ccc(C(c2ccccc2)c2ccc(N(C)C)cc2)cc1`, for which the Potency entry in [19], in [2], in [3], in experiment [15], in experiment [16] and in experiment [5] was “inactive” throughout. For the same molecule, the Potency result in [6], in experiment [7], in experiment [17], in experiment [10], in [11] and in experiment [12] was “inactive” in each case. In addition, in experiment [18], the Potency entry is “inactive”. Further, in experiment [13], the molecule was classed as inactive.

As to `NS(=O)(=O)c1ccc(N2CCCCS2(=O)=O)cc1`, the Potency entry in experiment [1], in experiment [4], in [14], in experiment [15], in experiment [16] and in experiment [5] was “inactive” each time. Moreover, the Potency entry in [6], in experiment [7], in [17], in experiment [20], in [8] and in [10] was “inactive” throughout. The Potency entry in experiment [11], in experiment [12] and in experiment [18] was “inactive” throughout. The molecule was classed as inactive in experiment [13].
